Source: PubChem BioAssay (several laboratories)
OPRM1-OPRD1 inv: mu-delta opioid heterodimer inverse agonism; cell-based MOR-DOR heterodimer luminescence; hit rate 0.21% among 340,000; inhibition, % at 9.3 µM; in the data active = inhibition above about 22%, passing the limit was not always enough;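 also: 0% = cells with DMSO and 100% = wells without cells with DMSO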
Target sequence (P35372 whole entry, looked up): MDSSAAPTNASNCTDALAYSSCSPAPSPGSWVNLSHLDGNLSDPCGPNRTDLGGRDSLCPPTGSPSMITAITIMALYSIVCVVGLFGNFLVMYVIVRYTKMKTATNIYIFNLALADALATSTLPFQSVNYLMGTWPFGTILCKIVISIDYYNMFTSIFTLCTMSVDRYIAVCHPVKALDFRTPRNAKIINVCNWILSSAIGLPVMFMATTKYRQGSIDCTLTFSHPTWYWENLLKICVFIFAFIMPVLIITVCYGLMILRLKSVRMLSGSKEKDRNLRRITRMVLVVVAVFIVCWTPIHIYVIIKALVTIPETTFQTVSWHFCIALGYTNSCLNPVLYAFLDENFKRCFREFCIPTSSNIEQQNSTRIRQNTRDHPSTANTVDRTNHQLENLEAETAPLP
Target sequence (P41143 whole entry, looked up): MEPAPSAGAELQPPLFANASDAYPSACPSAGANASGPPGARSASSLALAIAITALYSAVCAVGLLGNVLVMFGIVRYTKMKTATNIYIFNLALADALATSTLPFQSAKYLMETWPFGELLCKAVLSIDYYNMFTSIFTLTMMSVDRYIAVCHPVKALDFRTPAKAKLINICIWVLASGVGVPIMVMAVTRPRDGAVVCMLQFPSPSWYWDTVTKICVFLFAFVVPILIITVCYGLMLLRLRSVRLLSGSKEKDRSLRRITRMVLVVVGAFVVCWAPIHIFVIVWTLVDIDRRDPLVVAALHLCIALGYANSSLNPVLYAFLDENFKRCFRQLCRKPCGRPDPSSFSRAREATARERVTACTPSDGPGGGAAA
PolyA inhibitor: blocks polyadenylation in yeast reporter cells | hit rate 0.02% among 300,000 | AID 1875 | S. cerevisiae SKY197-pL101 polyadenylation reporter, beta-gal luminescence; efflux-impaired pdr1/pdr3 knockout yeast; score 100 = 6 SD above DMSO | activity score, % at 12 µM;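 active = lowest replicate activity score at least 50, where 100 means six control SD above control mean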;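 also: yeast exposed to compound for 9 h at 30 °C; higher score means more reporter readthrough which indicates perturbed polyadenylation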
MOR-DOR ag: OPRM1-OPRD1 heterodimerization agonism | activation, % at 9.3 µM | P35372+P41143 | cells, luminescence | hit rate 0.3% among 340,000 | AID 504326; in the data active = activation above about 18%;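 also: 0% = vehicle-treated cells and 100% = reference agonist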
HTR5A inv ag: counter-screen for OPRM1-OPRD1 inverse agonists: human HTR5A inverse agonism. P47898. HTR5A cell line, luminescence. inhibition, % at 9.3 µM. hit rate 0.083% among 340,000. AID 504634; in the data active = inhibition mostly above about 23%, no sharp cut-off; inactive = mostly below about 18%;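 also: 0% = cells with DMSO and 100% = no-cell wells with DMSO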
NALP1 inh: blocks the NALP1 inflammasome reconstituted in yeast; hit rate 0.61% among 280,000; S. cerevisiae NALP1/ASC/caspase-1 growth, X-gal OD620, 72 h; AID 2071; inhibition, % at 10 µM; in the data active = inhibition mostly above about 24%, no sharp cut-off; inactive = mostly below about 32%
HTR5A ag ctr: HTR5A agonism, opioid heterodimer counter-screen | P47898 | HTR5A agonist assay, luminescence, cell-based | activation, % at 9.3 µM | hit rate 0.61% among 340,000 | AID 504692; in the data active = activation mostly above about 9.5%, no sharp cut-off; inactive = mostly below about 7.6%;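 also: 0% = cells with vehicle only and 100% = reference agonist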
Numbers without * were called inactive; · = not tested or not shown. Sampled rows, rich in hits. Any-hit rate of the full collection: about 1.6%.

SMILES | OPRM1-OPRD1 inv | PolyA inhibitor | MOR-DOR ag | HTR5A inv ag | NALP1 inh | HTR5A ag ctr
Cc1cc(C(=O)NCCC(c2ccccc2)c2ccccc2)c(C)o1 | -4 | -9 | 1 | -5 | 40* | 1
O=C(Cn1ncc2c1-c1ccccc1OC2)Nc1cccc(Cl)c1 | -22 | 3 | 4 | -27 | 38* | 9
CNC(=O)c1ccccc1S(=O)(=O)c1ccccc1C#N | 16 | 19 | -4 | 16 | 28* | -6
CN1CCOc2cc(S(=O)(=O)Nc3ccc(F)cc3)ccc21 | -5 | 11 | 1 | -20 | 26* | 1
CC1(C)CC(=O)/C(=C\c2cccc([N+](=O)[O-])c2)C(C)(C)N1 | 8 | 6 | -1 | 12 | 67* | -3
COc1ccc(CCNC(=O)CCc2ccc(S(=O)(=O)NCC(C)C)cc2)cc1OC | 6 | -11 | -1 | 16 | -15 | 2
O=[N+]([O-])c1cc(S(=O)(=O)N2CCCCCC2)ccc1F | -16 | · | 3 | -2 | 79* | 1
COc1ccnc2c1c(=O)n(Cc1ccc(Cl)cc1)c(=O)n2C | 4 | -5 | -1 | 4 | 3 | 2
CCS(=O)(=O)c1nc(S(=O)(=O)c2ccc(C)cc2)c(NCCCN(C)C)s1 | 21 | 18 | -5 | -7 | 15 | 2
CCN(CC)CCNC(=O)c1ccc(NC(=O)Nc2cccc3ccccc23)cc1 | 4 | 17 | -1 | -28 | 17 | 11
Cc1ccccc1-n1c(=O)n(Cc2ccccc2)c(=O)c2[nH]cnc21 | 19 | 5 | -4 | 3 | 19 | -8
Cc1ccc(-n2c(Cl)c(Cl)nc(Cl)c2=O)cc1 | 21 | · | -3 | 4 | 124* | -1
CCn1c(Cc2cccs2)nnc1SCC(=O)Nc1ccc(OC)c(OC)c1 | 7 | 9 | -1 | -40 | -40 | 9.7*
CC(=O)c1cccc(NS(=O)(=O)c2ccc(NC(=O)N3CCCCC3)cc2)c1 | 4 | 16 | -1 | -5 | -10 | 11*
Cn1ncc2c(O/N=C(\N)c3ccc(C(F)(F)F)cc3)ncnc21 | -196 | -7 | 39* | 1 | · | 48*
CCn1c(N2CCN(S(=O)(=O)c3ccccc3C(F)(F)F)CC2)nc2ccccc21 | -12 | 7 | 2 | -62 | 8 | 13*
O=C(COc1ccc([N+](=O)[O-])cc1Cl)NCCc1ccccc1 | -8 | 10 | 2 | 6 | 73* | 6
CCS(=O)(=O)Nc1cccc(C(=O)CC2(O)C(=O)Nc3ccccc32)c1 (stereo unspecified) | 31 | 10 | -5 | 14 | 18 | 6
Nn1cc(-c2ccccc2)nc1SCC(=O)Nc1ccc(S(N)(=O)=O)cc1 | -6 | -12 | 1 | -18 | 3 | 0
O=C(O)c1cccc(CSc2ncccn2)c1 | 13 | 8 | -2 | -7 | 8 | 7
CC(=O)Nc1ccc(/C=N/NS(=O)(=O)c2cc(C)ccc2C)cc1 | 16 | 9 | -3 | -7 | 9 | 6
CN(C)CCNc1ncnc2c1sc1nc(-c3ccccc3)c3c(c12)CCCC3 | 3 | -4 | -1 | 4 | 45* | -1
CC(C)[C@H](NC(=O)c1nn(Cc2ccccc2)c(=O)c2ccccc12)C(=O)O | -3 | -8 | 0 | 3 | 13 | -1
C=CCN1C(=O)/C(=C\c2ccc(OC(=O)c3ccco3)c(OC)c2)SC1=S | 19 | -10 | -3 | 19 | 30* | -3
Cc1c(C)[n+](=O)c2c(n1[O-])C(Br)CCC2Br (stereo unspecified) | 5 | 0 | -1 | 18 | 18 | -3
SMILES | OPRM1-OPRD1 inv | PolyA inhibitor | MOR-DOR ag | HTR5A inv ag | NALP1 inh | HTR5A ag ctr
COc1ccc(-n2nnc3c(SC(C(C)=O)C(=O)N(C)C)ncnc32)cc1 (stereo unspecified) | 11 | -5 | -2 | 15 | -9 | -4
Cc1ccc(N2C(=O)CC(Sc3ncn[nH]3)C2=O)cc1C (stereo unspecified) | 0 | -18 | 0 | 2 | 40* | -1
COc1ccc(C(=O)CC2OC(=O)c3c2ccc(OC)c3OC)cc1 (stereo unspecified) | -5 | 2 | 1 | -40 | 12 | 13*
COc1ccc(S(=O)(=O)NCC(=O)N(CC(=O)NCc2ccco2)Cc2ccc(F)cc2)cc1 | 2 | 15 | 0 | 2 | 1 | 0
COc1cc(OC)cc(C(=O)NCC(=O)N2CCN(S(=O)(=O)c3ccccc3F)CC2)c1 | 18 | · | -5 | 5 | · | 1
COc1ccccc1N1CCN(C(=O)CSc2nc(N)cc(=O)[nH]2)CC1 | 10 | 22 | -2 | -61 | 41* | 3
CCOc1ccc(-c2cc(NC(=O)Cn3ncc4c3-c3ccccc3OC4)on2)cc1OCC | -65 | -2 | 12 | -39 | 44* | 9
CC(C)(C)c1ccc(S(=O)(=O)NNC(=O)c2cc3ccccc3[nH]2)cc1 | -73 | -18 | 15 | -48 | 19 | 13*
Cc1ccc(C(=O)N2CCCC2)cc1S(=O)(=O)Nc1cccc(C)c1C | 2 | 6 | 0 | 0 | 19 | 0
CC(=O)c1c(COC(=O)c2ccc(Cl)cc2)nc2ccccc2[n+]1[O-] | -16 | 90* | 3 | -13 | 24 | 5
COC(=O)c1sc(N2CCN(c3ccc(Cl)cc3)CC2)nc1N | -29 | -13 | 5 | -6 | 19 | 2
CCC1Nc2ncnc(N3CCOCC3)c2N(Cc2ccc(OC)cc2)C1=O (stereo unspecified) | 15 | · | -3 | -4 | · | 3
O=C(/C=C/c1ccccc1)NNC(=O)c1cccc(Cl)c1 | 3 | -2 | -1 | 0 | -4 | 0
CC(C)Oc1ccccc1NC(=O)CSc1nccn1C | -21 | 0 | 3 | -9 | 0 | -1
COc1cc2c(=O)n(CCC(=O)NCC3CCCO3)c(=O)n(CC(=O)Nc3ccc(F)cc3)c2cc1OC (stereo unspecified) | -2 | 2 | 0 | 6 | 8 | -2
Cc1ccccc1N1C(=O)CC(c2c[nH]c3ccccc23)C1=O (stereo unspecified) | -1 | -3 | 0 | -4 | 23* | 1
CC(C)n1cc(-c2ccc(Cl)cc2)cc(C#N)c1=O | -9 | -5 | 2 | -7 | 31* | 3
C=CCN(CC=C)C(=S)NC(=O)c1ccc(-c2ccccc2)cc1 | -6 | -7 | 1 | 12 | 39* | -1
Cc1ccc(SCc2[nH]nc3c2C2(C(=O)Nc4ccc(F)cc42)C(C#N)=C(N)O3)cc1 (stereo unspecified) | 3 | 6 | -1 | -24 | -5 | 9
O=C(NCCN1CCOCC1)c1ccc2c(c1)N(Cc1ccccc1)C(=O)CS2 | 13 | 14 | -3 | -11 | -8 | 3
Cn1c(=O)c2ccccc2n(Cc2cccc(F)c2)c1=O | 11 | -17 | -2 | 1 | -14 | 0
C=CCn1c(SCC(=O)Nc2ccc(-c3nc4ccc(C)cc4s3)cc2)nnc1-c1ccccc1 | -105 | -3 | 20* | 16 | 23 | 6
COc1ccc(S(=O)(=O)N2CCOC23CCN(S(=O)(=O)c2c(C)cc(C)cc2C)CC3)cc1 | -24 | -14 | 4 | 8 | · | 11*
NS(=O)(=O)c1ccc(CCNC(=O)CNC(=O)c2ccc(Oc3ccccc3)cc2)cc1 | 5 | -6 | -1 | -12 | 10 | 4
CCNC(=O)C1CC(=O)N(Cc2ccc3c(c2)OCO3)C(=Nc2ccc(OCC)cc2)S1 (stereo unspecified) | 2 | -7 | 0 | -6 | 9 | 9.0*
